From PubChem BioAssay
Myeloid diff MLP: induction of myeloid progenitor differentiation, primary screen, cell-based, flow cytometry, MLPCN library. ER-HoxA9 myeloid progenitors, lysozyme-GFP differentiation. actives 1% (n = 360,000). calls only at 10 µM. AID 624256, 2012;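 active = normalized GFP-positive differentiation at or above the plate's own cutoff, the solvent-only control mean plus 3 SD; inconclusive = no clear call, values can overlap the other calls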;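 also: cells exposed to compound for four days before flow analysis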
FAS TE block: FAS thioesterase domain inhibitors, primary screen, biochemical, fluorescence intensity, uHTS. AID 602261, 2012. actives 0.67% (n = 360,000). inhibition, % at 15 µM. recombinant FAS-TE, OMFH fluorogenic substrate, fluorescence endpoint. Fatty acid synthase (Homo sapiens), P49327;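 active = compounds whose normalised, plate-corrected inhibition of enzyme fluorescence in the single-dose primary screen is 50% or more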
NadD block: inhibitors of S. aureus NadD, primary screen, biochemical, colorimetric, uHTS; actives 0.78% (n = 360,000); purified NadD enzyme, colorimetric absorbance read-out; inhibition, % at 20 µM; Nicotinate-nucleotide adenylyltransferase NadD (Staphylococcus aureus N315); in the data active = inhibition above about 26%
CRFR2-BP antag: antagonists of CRF-BP/CRF-R2 complex, primary screen, cell-based, HEK293, calcium dye fluorescence, uHTS; CRF-induced calcium fluorescence; inhibition, % at 11.8 µM; actives 0.59% (n = 350,000); AID 588475, 2011;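 active = inhibition of the ligand-induced calcium signal above about 50% at the single tested concentration, limit read from the data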
NRP1-CendR mod: modulators of CendR peptide binding to NRP-1, primary screen, biochemical, fluorescence polarization, uHTS; actives 0.85% (n = 360,000); Neuropilin-1 (Homo sapiens), O14786; inhibition, % at 25 µM; FAM-RPARPAR peptide binding to NRP-1;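 active = inhibition or corrected inhibition above about 18%, plus a signal ratio from 0.5 to 1.5, limit read from the data, passing the limit was not always enough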
Target sequence (O14786 whole entry, looked up): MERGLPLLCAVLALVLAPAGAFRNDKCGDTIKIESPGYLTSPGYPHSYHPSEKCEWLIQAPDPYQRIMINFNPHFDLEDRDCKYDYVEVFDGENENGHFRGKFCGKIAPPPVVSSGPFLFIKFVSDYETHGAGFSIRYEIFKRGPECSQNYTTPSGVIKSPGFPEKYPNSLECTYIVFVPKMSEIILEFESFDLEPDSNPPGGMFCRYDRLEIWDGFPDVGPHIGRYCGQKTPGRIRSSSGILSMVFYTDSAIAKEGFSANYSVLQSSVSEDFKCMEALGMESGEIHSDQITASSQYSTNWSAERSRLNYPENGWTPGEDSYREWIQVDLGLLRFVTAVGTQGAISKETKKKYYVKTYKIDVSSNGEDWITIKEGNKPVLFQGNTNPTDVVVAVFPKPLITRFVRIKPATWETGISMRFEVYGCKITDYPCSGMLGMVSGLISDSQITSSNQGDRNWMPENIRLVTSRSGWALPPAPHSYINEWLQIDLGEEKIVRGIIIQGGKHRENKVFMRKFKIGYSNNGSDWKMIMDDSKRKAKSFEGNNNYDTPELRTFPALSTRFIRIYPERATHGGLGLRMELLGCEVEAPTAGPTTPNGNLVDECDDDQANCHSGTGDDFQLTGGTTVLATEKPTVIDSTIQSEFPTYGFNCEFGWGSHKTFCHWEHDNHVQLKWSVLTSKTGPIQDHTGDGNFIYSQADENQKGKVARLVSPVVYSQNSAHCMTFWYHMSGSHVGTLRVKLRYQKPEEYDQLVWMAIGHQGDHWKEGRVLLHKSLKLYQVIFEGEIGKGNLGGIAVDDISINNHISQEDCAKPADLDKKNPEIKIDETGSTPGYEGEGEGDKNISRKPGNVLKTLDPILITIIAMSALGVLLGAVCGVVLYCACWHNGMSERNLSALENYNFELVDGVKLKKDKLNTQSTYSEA
Myeloid diff CP1: inducers of myeloid progenitor differentiation, confirmation, cell-based, GFP/Mac1 flow cytometry, cherry pick 01. AID 651706, 2012. calls only. actives 2% (n = 2,300). shares compounds with Myeloid diff MLP. ER-HoxA9 myeloid progenitors, GFP/Mac1 double-positive flow;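 active = share of green or green-and-red cells above 9 and 9% in run 1 or 4 and 3% in run 2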
GFP autofluor: flagged as fluorescent in myeloid differentiation counter-screen; fluorescence response, % (test concentration not listed); actives 7.4% (n = 2,300); shares compounds with Myeloid diff MLP; ER-HoxA9 myeloid progenitors, no estrogen, GFP autofluorescence flow cytometry; vehicle wells 0%, positive control 100%;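 active = over 5% cells positive for green fluorescent reporter, or over 2% positive for both it and APC stain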
Of the large screens only hits and unclear results are named; the others gave an inactive call (follow-up assays come after a bar, where shown). In the library only some 3.6% were active in any assay of this set; here they are far more common.

COc1ccc(/C=C2\SC(=S)N(CCC(=O)NC3CCCC3)C2=O)cc1OC	NRP1-CendR mod 22.0 | Myeloid diff CP1 inactive | GFP autofluor inactive
COc1ccc(NC(=O)N2CCCC2C(=O)NCCc2ccccc2)cc1 (stereo not given)	none | Myeloid diff CP1 inactive | GFP autofluor inactive
O=C(ONC(=O)C1C2C=CC(C2)C1C(=O)NOC(=O)c1ccccc1)c1ccccc1 (stereo not given)	none | Myeloid diff CP1 inactive | GFP autofluor inactive
COc1ccc(Cn2c(C(F)(F)F)ccc(C(N)=O)c2=O)cc1	none
COc1ccc(-c2sc(Nc3ccccc3)n[n+]2-c2ccc(F)cc2)c(C)c1C	none | Myeloid diff CP1 inactive | GFP autofluor 4.2
CC1CCN(S(=O)(=O)c2ccc(NC(=O)Cc3ccc(S(=O)(=O)N4CCOCC4)s3)cc2)CC1	none (no result: Myeloid diff MLP)
C=CC(=O)Nc1cccc(Oc2ccnc(Nc3ccc(N4CCN(C)CC4)cc3)n2)c1	Myeloid diff MLP inconclusive
O=C(CSc1nnc(NC(=O)C2CC2)s1)NCc1ccccc1	none
CC(C)(C)OC(=O)N1CCC[C@H]1C(=O)N/N=C/c1ccc2ncccc2c1	none
CCCCn1nnc(NC(=S)NC(=O)c2ccc(OCC)c([N+](=O)[O-])c2)n1	none
CN(Cc1ccccc1)C(=O)c1ccc(Nc2nc(C(N)Cc3ccc(C(F)(F)F)cc3)cs2)nc1 (stereo not given)	none (no result: Myeloid diff MLP, CRFR2-BP antag)
CCCN1C[C@H](CSC)C[C@@H]2c3cccc4[nH]cc(c34)C[C@H]21	none
O=C(C1COc2ccccc2O1)N1CCN(S(=O)(=O)c2ccccc2)CC1 (stereo not given)	none
CCOc1ncccc1C(=O)NNC(=O)c1ccc(NS(=O)(=O)c2cccs2)cc1	none
CC(=O)C[C@H](O)CC(=O)[C@H]1OC(=O)[C@@H](C)CCCCc2ccccc21	none
O=C1OC(/C(=C\Nc2cc(Cl)ccc2O)[N+](=O)[O-])c2ccccc21 (stereo not given)	none | Myeloid diff CP1 inactive | GFP autofluor inactive
COc1ccc(C(=O)N[C@H](C(=O)Nc2cccc(S(=O)(=O)N3CCOCC3)c2)C(C)C)cc1	Myeloid diff MLP active | Myeloid diff CP1 inactive | GFP autofluor inactive
CCn1c(=O)c(C(=O)NCc2cccnc2)c(O)c2ccccc21	none | Myeloid diff CP1 inactive | GFP autofluor inactive
O=c1c2ccccc2sn1-c1ccc(S(=O)(=O)N2CCCC2)cc1	none
CCOc1ccc(S(=O)(=O)Nc2ccccc2C(=O)N(C)C2CCN(C)CC2)cc1	none | Myeloid diff CP1 inactive | GFP autofluor inactive
CCC(=O)Nc1cccc(NC(=O)c2ccccc2Cl)c1	none | Myeloid diff CP1 inactive | GFP autofluor inactive
C=C(C)COc1ccc2c(C)c(CC(=O)OC)c(=O)oc2c1C	none | Myeloid diff CP1 inactive | GFP autofluor inactive
O=C(NCCc1c[nH]c2ccccc12)c1cc([N+](=O)[O-])cc([N+](=O)[O-])c1	none
COc1ccc2c(c1)CC/C(=C\c1ccc(C)o1)C2=O	none (no result: Myeloid diff MLP)
COc1ccccc1CC1(C)NC(=O)N(CC(=O)N2CC(C)OC(C)C2)C1=O (stereo not given)	none | Myeloid diff CP1 inactive | GFP autofluor inactive
CCn1c(CNC(=O)COc2ccc(C(C)C)cc2)nnc1SCC(=O)Nc1ccc(F)cc1	none | Myeloid diff CP1 inactive | GFP autofluor inactive
COc1ccc2nc(-n3c(C)ccc3C)sc2c1	none
COc1ccc(CN2CCNC(=O)C2CC(=O)N(C)C2CCOCC2)cc1OC (stereo not given)	none
CCNC(=S)N(CCc1c(C)[nH]c2ccccc12)Cc1cc(OC)c(OC)c(OC)c1	none | Myeloid diff CP1 inactive | GFP autofluor inactive
O=C(OCc1ccccc1)c1cc(S(=O)(=O)N2CCCCC2)ccc1N1CCOCC1	none
C=CCn1c(N2CCN(c3ccc(OC)cc3)CC2)nc2c1c(=O)[nH]c(=O)n2C	none | Myeloid diff CP1 inactive | GFP autofluor inactive
CCOC(=O)c1cc([N+](=O)[O-])cc([N+](=O)[O-])c1Sc1ncnc2nc[nH]c12	none (no result: Myeloid diff MLP)
O=C(Nc1ccccc1[N+](=O)[O-])c1nc[nH]c1C(=O)NCCO	Myeloid diff MLP active | Myeloid diff CP1 inactive | GFP autofluor inactive
CC1(C)O[C@H]2CC(=O)OC[C@@]23C1CC(=O)[C@]1(C)C3CC[C@@]2(C)[C@H](c3ccoc3)OC(=O)[C@H]3O[C@]321 (stereo not given in full)	Myeloid diff MLP active | Myeloid diff CP1 inactive | GFP autofluor inactive
COc1ccc2[nH]c3c(c2c1)CCN1C(=O)C(CC(=O)NCCCn2ccnc2)C[C@H](C(=O)N2CCOCC2)[C@@]31CCC1CCCC1 (stereo not given in full)	none
Cc1cccc(Cn2c(NCCO)nc3c2c(=O)n(C)c(=O)n3C)c1	Myeloid diff MLP active | Myeloid diff CP1 inactive | GFP autofluor inactive
COc1ccc(C2CC(c3ccccc3)=NN2C(=O)COC(=O)c2cnc(Cl)c(Cl)c2)cc1 (stereo not given)	none
Cc1nc(-c2ccc(S(=O)(=O)Oc3ccccc3Cl)s2)cs1	none
CC(C)(C)OC(=O)N[C@@H](Cc1ccccc1)C(=O)N1CCC(C(=O)O)CC1	none | Myeloid diff CP1 inactive | GFP autofluor inactive
CCCCN1CC(COCc2ccccc2)Oc2cccc(N3CCCC3)c2S1(=O)=O (stereo not given)	none | Myeloid diff CP1 inactive | GFP autofluor inactive
CCOC(=O)c1c(C)[nH]c(C(=O)COC(=O)/C=C/c2ccc(O)c(OC)c2)c1C	none | Myeloid diff CP1 inactive | GFP autofluor inactive
CC(=O)Nc1cccc(-c2ccnc3c2CC(C)(C(=O)NCc2ccc(N(C)C)cc2)O3)c1 (stereo not given)	Myeloid diff MLP active (no result: CRFR2-BP antag) | Myeloid diff CP1 inactive | GFP autofluor inactive
COc1ccc(CNC(=O)C2=CC(c3ccc(OC)cc3)=NS(=O)(=O)N2C)cc1	none
CCOC(=O)c1cc(C(=O)OCC)c2cccc(C)n2c1=O	Myeloid diff MLP active | Myeloid diff CP1 inactive | GFP autofluor inactive
Cc1ccc(S(=O)(=O)Nc2cccc(-c3cn4ccsc4n3)c2)cc1	none | Myeloid diff CP1 inactive | GFP autofluor inactive
Cc1cccnc1NC(=O)C1CCC1	none
O=C(N[C@@H]1c2ccccc2CC[C@@H]1OCc1ccccc1)c1ccc(-c2ccccc2)cc1	none
C[C@@]12C(=O)Nc3cc(Cl)ccc3C(=O)N1[C@H]1c3cc(Cl)ccc3OC[C@@H]1[C@@H]2c1ccccc1	none
O=C(C(O)c1ccccc1)N1CCN(S(=O)(=O)c2ccc(OC(F)(F)F)cc2)CC1 (stereo not given)	none (no result: FAS TE block, NadD block, CRFR2-BP antag)
Cc1ccc(N(CC(=O)N/N=C/c2ccc(OC3CSC3)cc2)S(=O)(=O)c2ccccc2)cc1	none
C#CC[N+](C)(C)CCCCCCCC	none | Myeloid diff CP1 inactive | GFP autofluor inactive
